Our source for the Potency and activity change, negative = cytotoxicity values is PubChem BioAssay (Tox21).

Structures are written as SMILES. Results filed as inconclusive are left out. A call without a number means that no potency is given here. A number with no mark means an inactive call. Calls of active or inactive are those of the source. Calls come from the whole dose curve; as a rule, active = well fitted cell-killing curve with a large enough effect in the repeat runs; inconclusive = weak or mixed curves, or effect the other way; inactive = flat fitted curve, though single readings scatter.
Potency is the fitted concentration of half-maximal effect.

This assay in a line: qHTS RealTime-Glo MT Cell Viability Assay in HEK293 cells - 16 hour (AID 1224872). For activity change, negative = cytotoxicity: top concentration of the series differs between compounds. Note: nearly all actives have a fitted effect of over 50% in size. The following applies: RealTime-Glo luminescence; series mostly up to 76.8 µM. The source says:
National Center for Advancing Translational Sciences [NCATS]
NIH Chemical Genomics Center [NCGC]
U.S. Environmental Protection Agency [EPA]
National Institutes of Environmental Health Sciences [NIEHS]
National Toxicology Program [NTP]
U.S. Food and Drug Administration [FDA]
Measure of cell viability is critical in the cell-base assay. Analysis of cell viability is necessary for the characterization of cell responses to cytotoxic drugs and environmental stress. A RealTime-Glo MT Cell Viability Assay to monitor cell viability in real time of continues cell culture during 40 hours of compound treatment was used to screen Tox21 10K library compounds in Hek293 cells. The RealTime-Glo MT Cell Viability Assay is a nonlytic, homogeneous, bioluminescent method to measure cell viability in real time using a simple, plate-based method. The assay involves adding NanoLuc luciferase and a cell-permeant prosubstrate to cells in culture. Viable cells reduce the proprietary prosubstrate to generate a substrate for NanoLuc luciferase. This substrate diffuses from cells into the surrounding culture medium, where it is rapidly used by the NanoLuc Enzyme to produce a luminescent signal. The signal correlates with the number of viable cells, making the assay well suited for cytotoxicity studies.
Tox21 Assay Protocol Summary:
The mixture of Hek293 cell suspension and reagents were dispensed at 600cells/6 ul/well in 1536-well tissue culture treated black solid bottom plates using a Multidrop dispenser. After the assay plates were incubated at a 37 C/5% CO2 incubator for 5 hours, 23 nL of compounds dissolved in DMSO, positive and negative controls was transferred to the assay plate by a pintool work station. The plates were incubated at 37 C for 40 hours. The luminescence intensity were measured at 0h, 8h, 16h, 24h, 32h and 40h time points using ViewLux plate reader during compound treatment.
A general note: qHTS replaces the single test concentration by a dilution series.
As to `[Cl][Eu]([Cl])[Cl]`, the Potency entry was “inactive”.

`COc1cc(C(C)C)ccc1C`: the activity change, negative = cytotoxicity is -1.07% [at 15.8 µM]. For `Cc1cc(F)ccc1-c1cc(N2CC[C@@H](O)[C@H]2CO)ncc1N(C)C(=O)C(C)(C)c1cc(C(F)(F)F)cc(C(F)(F)F)c1`, the Potency is 30.4 µM (active). As for `C=C(C)CCO`, the Potency result was “inactive”.

In the case of `[Cl][Sc]([Cl])[Cl]`, the Potency entry is “inactive”. With `CCCCCCCCCCCC(=O)Cl`, the Potency result was “inactive”. For `Cn1ccnc1`, the Potency result is “inactive”. For the compound `CCCCCCCC/C=C\CCCCCCCC(=O)N(CCO)CCO`, the Potency is 43.5 µM (active). Still for that read-out and setting: to `CCC(O)CO` (stereo not given) belongs “inactive”; to `O=C(c1ccccc1)c1ccc(Cl)cc1`, “inactive”. On to `O=C1C=CC(=O)N1c1cccc(N2C(=O)C=CC2=O)c1`, for which the Potency was 12.3 µM (active).

Take `Cc1ccc2nc(-c3ccc(N)cc3)sc2c1S(=O)(=O)O`: the Potency entry is “inactive”. For `Nc1ccc(Cl)c([N+](=O)[O-])c1`, the Potency result is “inactive”.

For the compound `c1ccc2cc3c4ccccc4c4ccccc4c3cc2c1`, the Potency result is “inactive”. With `Cc1c(Cl)c(=O)oc2cc(O)ccc12`, the Potency was 49 µM (active). The same measure, in the same setting: the entry for `CC1(C)[C@H](C(=O)OCc2cccc(Oc3ccccc3)c2)[C@@H]1C=C(Cl)Cl` is “inactive”. For `CCOC(=O)[C@H](C)O`, the Potency entry was “inactive”. As to `O=c1cc[nH]cc1`, the Potency result is “inactive”. With `CN(C/C=C/c1ccccc1)Cc1cccc2ccccc12`, the Potency entry was “inactive”. With `CC/C=C(\C)C=O`, the Potency entry was “inactive”. For `O=[N+]([O-])c1ccc(O)c2ncccc12`, the Potency result was “inactive”.

Turning to `Cc1ccc(C=O)cc1`, the Potency result is “inactive”. Consider `CCCC(=O)c1cc(O)c(O)cc1O`, for which the Potency result was “inactive”. `CCNc1nc(NC(C)(C)C)nc(OC)n1`: the Potency entry was “inactive”.

For the compound `O=[N+]([O-])c1ccc(CO)cc1`, the Potency entry was “inactive”. As to `COc1cc2ncnc(Nc3cccc(Cl)c3)c2cc1OC`, the activity change, negative = cytotoxicity was -3.69% [at 15.8 µM]. `C=Cc1ccc(O)c(OC)c1`: the Potency entry was “inactive”. As to `C/C(=C\c1ccc(C(=O)O)cc1)c1ccc2c(c1)C(C)(C)CCC2(C)C`, the Potency result was “inactive”. For the compound `CN1CCN(CCCN2c3ccccc3Sc3ccc(C(F)(F)F)cc32)CC1`, the Potency is 21.3 µM (active).

`Nc1ccc(Oc2cccc(Oc3ccc(N)cc3)c2)cc1`: the Potency result is “inactive”. With `CC(=O)CC(N)=O`, the Potency result is “inactive”. In the case of `CCCCCCCCCCCCCCCCCCNC(=O)OC1CCN(C(=O)OC[C@H](COC(=O)N(Cc2cccc[n+]2CC)C(=O)c2ccccc2OC)OC)CC1`, the Potency was 21.3 µM (active).

On to `O=C1OC(=O)c2cc(-c3ccc4c(c3)C(=O)OC4=O)ccc21`, for which the Potency entry is “inactive”. For `CC(C)C(=O)C(C)C`, the Potency result was “inactive”. `O=C(CCCCCCCCc1cccnc1)N1CCC(C=C(c2ccccc2)c2ccccc2)CC1`: the Potency is 21.9 µM (active).

As for `CN(C[C@@H](CC[N+]12CCC(C3CCCCC3)(CC1)CC2)c1ccc(Cl)c(Cl)c1)C(=O)c1cc(C(F)(F)F)cc(C(F)(F)F)c1`, the Potency is 3.09 µM (active). For the compound `O=C(O)CN(CCCN(CC(=O)O)CC(=O)O)CC(=O)O`, the activity change, negative = cytotoxicity was -5.66% [at 15.8 µM]. Consider `CC(C)(C)c1cc(CCC(=O)OCCSCCOC(=O)CCc2cc(C(C)(C)C)c(O)c(C(C)(C)C)c2)cc(C(C)(C)C)c1O`, for which the Potency entry was “inactive”. For the compound `CSc1nnc(C(C)(C)C)c(=O)[nH]1`, the Potency entry is “inactive”. On to `[Cl][Dy]([Cl])[Cl]`, for which the Potency result was “inactive”.
